NPC1 prom act: qHTS Assay for NPC1 Promoter Activators; Huh7 NPC1 promoter luciferase reporter, 24 h; hit rate 2.4% among 320,000; Potency, µM (highest dose often 9.22 µM), inactives show at the top dose activation, most hits filed as activators; further: % of control where 0% means no effect; nearly all actives have a fitted effect of over 60% in size
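Compounds in DMSO were transferred onto Huh7 NPC1-luciferase reporter cells pre-incubated 2 h; after 24 h at 37 °C, Amplite reagent was dispensed and luminescence recorded 10 min later.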
Luc counter: Counterscreen for Luciferase (Kinase-Glo TM) Inhibition; Kinase-Glo luciferase, ATP luminescence, 8 min; Potency, µM (titrated, usually from 38.3 µM), for inactives: top-dose activity change, negative = inhibition, hits mostly inhibitors; hit rate 0.28% among 200,000; further: on the % scale 0 is the no-effect control and ±100 the full control effect; nearly all actives have a fitted effect of over 60% in size
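Compound is pinned into ATP-containing buffer (10 uM ATP, imidazole pH 7.2, 7 mM MgCl2). Kinase-Glo luciferase reagent is then added. Light output is recorded following an 8-min room-temperature incubation.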
SMN2 splice up: qHTS Assay for Enhancers of SMN2 Splice Variant Expression. AID 1458, 2008. hit rate 2.8% among 210,000. Potency, µM (titrated, usually from 46.1 µM), for inactives: top-dose activity change, positive = activation, usual class: activators. HEK293 SMN2-luciferase splicing reporter, luminescence, 30-36 h; further: % of control where 0% means no effect; nearly all actives have a fitted effect of over 55% in size
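qHTS luciferase splicing reporter: luminescence rises when SMN2 exon 7 is included in transfected HEK293 cells. Compound exposure lasted 30-36 h at 37C, with 4.5 mM final sodium butyrate as control, followed by a ONE-Glo read.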
Rab9 promoter act: qHTS Assay for Rab9 Promoter Activators | Huh7 Rab9 promoter-luciferase reporter, luminescence, 24 h | hit rate 2.8% among 320,000 | Potency, µM (titrated, usually from 9.22 µM), for inactives: top-dose activation, negative = inhibition, usual class: activators; further: % of control where 0% means no effect; nearly all actives have a fitted effect of over 60% in size
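Rab9 promoter-driven luciferase in stably transfected Huh7 cells; 1500 cells/well rested 2 h, exposed to compound in DMSO for 24 h at 37 °C, 5% CO2. Luminescence read 10 min after adding luciferase reagent at ambient temperature.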
ELG1 genotoxic: qHTS screen for small molecules that induce genotoxicity in human embryonic kidney (HEK293T) cells expressing luciferase-tagged ELG1; HEK293T ELG1-luciferase reporter, luminescence, 16 h; Potency, µM (titrated, usually from 46 µM), without a hit: at the highest dose activity change, positive = activation, usual class: activators; hit rate 1.3% among 330,000; further: % of control where 0% means no effect; nearly all actives have a fitted effect of over 60% in size
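Step 1: seed 2,000 HEK293T ELG1-luciferase cells per well. Step 2: add compound or DMSO, incubate 16 hr at 37 °C. Step 3: ONE-Glo, 30 min at room temperature, read luminescence.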
FLuc counter: qHTS profiling assay for firefly luciferase inhibitor/activator using purifed enzyme and Km concentrations of substrates (counterscreen for miR-21 project). AID 588342, 2011. purified FLuc, Km substrates, luminescence inhibition. hit rate 6.9% among 360,000. Potency, µM (highest dose often 57.5 µM), for inactives: at the highest dose activity change, negative = inhibition, actives largely listed as inhibitors;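 further: plate controls were vehicle for no effect and reference inhibitor for full effect; nearly all actives have a fitted effect of over 55% in size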
Target sequence (P08659 whole entry, looked up): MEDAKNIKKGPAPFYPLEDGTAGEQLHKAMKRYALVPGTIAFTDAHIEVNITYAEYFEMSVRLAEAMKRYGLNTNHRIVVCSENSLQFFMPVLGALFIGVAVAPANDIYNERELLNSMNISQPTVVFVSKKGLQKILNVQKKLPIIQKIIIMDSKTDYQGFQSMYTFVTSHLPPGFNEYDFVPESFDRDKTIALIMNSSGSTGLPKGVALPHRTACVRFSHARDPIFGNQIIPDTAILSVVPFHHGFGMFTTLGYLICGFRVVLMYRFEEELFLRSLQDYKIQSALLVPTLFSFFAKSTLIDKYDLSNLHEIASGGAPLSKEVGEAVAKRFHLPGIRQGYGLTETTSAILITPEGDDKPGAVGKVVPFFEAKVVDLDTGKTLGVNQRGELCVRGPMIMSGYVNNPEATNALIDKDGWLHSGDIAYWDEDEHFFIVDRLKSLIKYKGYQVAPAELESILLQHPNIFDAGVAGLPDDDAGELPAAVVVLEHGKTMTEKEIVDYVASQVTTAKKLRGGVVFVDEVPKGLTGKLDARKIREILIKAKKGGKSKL
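Purified P. pyralis luciferase, 10 nM final, with Km-level 10 uM D-luciferin and 10 uM ATP in 50 mM Tris acetate pH 7.5, 10 mM Mg acetate, 0.01% Tween-20, 0.05% BSA; 6-point qHTS titration about 60 µM downward; luminescence read.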
* marks the source's active call; other numbers are inactive results; ? = inconclusive; . = not tested or not shown; [ ] = another dose, or the depositor's remark. In the library only some 7.5% were active in any assay of this set; here they are far more common. The call rests on the fitted dose curve; in most records, active means well fitted curve in the direction sought with a large enough effect; inconclusive means small, poorly fitted or top-dose-only effect, or another doubt; inactive means no such curve, though single readings can be large; an effect the other way counts as inactive or inconclusive. Potency means the concentration at half of the fitted maximal effect.

SMILES	NPC1 prom act	Luc counter	SMN2 splice up	Rab9 promoter act	ELG1 genotoxic	FLuc counter
CCN(CC)CCCC(C)NC(=O)c1ccc(Cc2nc3ccccc3[nH]2)cc1 (stereo unspecified)	.	-1.3%	.	.	.	.
O=C(CSc1nnc(-c2ccco2)n1Cc1ccccc1)c1ccccc1	4.47µM*	-2.0%	7.4%	1.41µM*	?	12µM*
CCS(=O)(=O)N1Cc2ccccc2CC1C(=O)Nc1nccs1 (stereo unspecified)	0.1%	3.2%	17.8µM*	5.0%	?	?
COc1ccc(CCNC(=O)c2cc(=O)[nH]c3ccc(S(=O)(=O)N4CCCCC4C)cc23)cc1OC (stereo unspecified)	.	.	.	.	.	-6.5%
CCN(CC(=O)Nc1ccc(NC(C)=O)cc1)C(=O)CCCOc1ccc(C(C)(C)C)cc1	0.3%	.	.	-0.1%	?	15.1µM*
CC1CCc2c(sc3ncn(CCO)c(=O)c23)C1 (stereo unspecified)	?	1.7%	12.6µM*	2.51µM*	20.6µM*	16.9µM*
Cn1ncc(Cl)c1C(=O)Nc1nc2ccc(Cl)cc2s1	3.16µM*	-17.8%	3.55µM*	?	?	2.13µM*
CSc1ccc(CNc2ccc(C)c(C)c2)cc1	?	1.8%	8.3%	?	?	15.1µM*
COc1ccc(OCc2cccc(C(=O)Nc3ccc(CN4CCCCC4)cc3)c2)cc1	1.12µM*	-4.8%	1.78µM*	0.891µM*	?	12µM*
COc1cc(NS(=O)(=O)c2cc3c(cc2C)n(C)c(=O)c(=O)n3C)cc(OC)c1	.	.	.	.	.	-0.2%
Cc1ccc(-c2noc(-c3ccccc3F)n2)cc1	?	-9.2%	12.6µM*	2µM*	2.59µM*	0.849µM*
CCOC(=O)c1c(C)[nH]c(C(=O)COC(=O)[C@H](C)NC(=O)c2ccccc2Cl)c1C	12.0%	-2.3%	18.7%	29.1%	?	21.3µM*
Fc1ccc(-n2ncc3c(N4CCCCCC4)ncnc32)cc1	.	.	.	.	.	0.953µM*
O=C(N/N=C/c1ccc(F)cc1)c1ccccc1	2.82µM*	-20.6%	17.8µM*	2µM*	?	12µM*
CC1(C)CC(=O)c2cc(OCC(=O)N3CCN(c4ccccc4F)CC3)ccc2O1	1.5%	2.7%	-17.4%	-4.0%	-10.9%	0.0%
COc1ccc(Oc2ncc3ncc(=O)n(Cc4ccc(F)cc4)c3n2)cc1	.	-3.7%	-50.8%	.	.	.
CC(C)(C)NC[C@H](O)COc1cccc2c1C[C@@H](O)[C@@H](O)C2	.	2.3%[17.1 µM]	-13.0%[20.6 µM]	.	.	.
CC(=Nc1ccccc1)C1=C(O)COC1=O	-3.3%	6.7%	-11.3%	-2.6%	3.2%	-0.1%
Cc1ccc(-c2[nH]nc3c2C(c2cccnc2)C(C#N)=C(N)O3)cc1 (stereo unspecified)	-4.1%	.	.	-1.7%	.	-8.3%
O=C(COc1ccccc1Cl)Nc1ccc2c(c1)OCO2	2.82µM*	.	.	?	3.55µM*	3.38µM*
CCOCCCNC(=O)c1cc2c(s1)-c1ccccc1SC2	1.2%	.	.	4.9%	2.2%	16.9µM*
COc1ccc(C(=O)N/N=C/c2sc3ccccc3c2O)cc1	-30.5%	-1.7%	-95.1%	-41.8%	?	13.5µM*
CN(C(=O)c1cc2nc(-c3ccc4c(c3)OCO4)cc(C(F)(F)F)n2n1)c1ccc(OC(F)(F)F)cc1	.	.	-5.8%	.	.	-1.4%
Cc1ccc(-c2nnc(NC(=O)c3c(F)cccc3Cl)s2)cc1	12.4%	.	.	9.8%	7.1%	-11.3%
COc1cc(NC(=O)Cn2nc3c(cc2=O)CC(C)CC3)cc(OC)c1OC (stereo unspecified)	.	.	.	.	.	-0.2%
SMILES	NPC1 prom act	Luc counter	SMN2 splice up	Rab9 promoter act	ELG1 genotoxic	FLuc counter
Cc1cc(C(=O)NNC(=S)NC(=O)/C=C/c2ccccc2Cl)n[nH]1	8.8%	1.8%	2.0%	6.0%	-3.3%	23.9µM*
COC(=O)C1CCN(Cc2cn(Cc3ccccc3)nc2-c2cc3ccccc3o2)CC1	-0.5%	5.6%	.	-0.2%	-6.7%	0.3%
COc1ccccc1C(=O)Oc1ccc(C(C)C)cc1	-2.5%	0.4%	-7.4%	-0.9%	?	9.53µM*
Cc1nc2nc(-c3ccccc3)[nH]n2c(=O)c1Cc1ccccc1	25.2%	-5.0%	12.6µM*	21.2%	8.9%	19µM*
CC1=NN(c2ccccc2)C(=O)/C1=C/c1cccs1	8.6%	-1.0%	3.4%	-1.6%	17.5%	8.49µM*
O=C(Nc1ccc2c(c1)CCC2)c1cnccn1	3.55µM*	-18.3%	12.6µM*	3.16µM*	6.51µM*	12µM*
O=C1c2ccccc2C(=O)N1CCOc1cccc(Br)c1	28.1%	.	.	?	?	10.7µM*
COc1ccccc1NC(=O)c1sc2nc3c(cc2c1N)CCCCCC3	.	.	-5.1%	.	.	-10.9%
Cc1ccc(N2CCN(C(=O)c3c(C)oc4ncnc(N5CCCCC5)c34)CC2)c(C)c1	.	.	.	.	.	-9.6%
CN(C)C(=O)c1cc(C(=O)c2ccc(F)cc2Cl)c[nH]1	?	.	.	24.5%	13.5%	?
Cc1ccc(NC(=O)Cn2c(=O)n(CCC(C)C)c(=O)c3cccnc32)cc1C	.	.	-15.2%	.	.	-2.4%
O=C(Nc1nc(-c2ccc(-c3ccccc3)cc2)cs1)C1=COCCO1	-2.0%	-1.0%	-20.9%	-5.7%	16.7%	?
Cn1c(-c2ccc(Br)o2)nc2ccccc21	1.41µM*	10µM*	12.6µM*	1.41µM*	?	2.39µM*
COC(=O)c1ccccc1NC(=O)c1cc2nc(-c3ccc(OC)cc3)cc(C(F)(F)F)n2n1	.	.	4.7%	.	.	-0.4%
CCOc1ccc(NC(=O)CSc2nc(-c3cccc(Cl)c3)nc3c2Cc2c(CO)cnc(C)c2O3)cc1	.	.	.	.	.	-4.9%
COc1cc(NC(=O)c2ccccc2Cl)ccc1NC(=O)c1ccco1	2.51µM*	-7.6%	22.4µM*	2.82µM*	?	10.7µM*
Cc1ccc2cc(NC(=O)c3cccc(F)c3)ccc2n1	0.631µM*	.	.	0.562µM*	2.59µM*	2.69µM*
CCOc1ccc(-n2c(C)cc(/C=C3/C(=N)N4C(=NC3=O)SN=C4S(C)(=O)=O)c2C)cc1	-0.6%	0.9%	-6.0%	-2.3%	3.6%	16.9µM*
COc1cccc(NC(=O)c2sc3nc(C)c(C(=O)Nc4ccc(C)cc4C)c(-c4ccco4)c3c2N)c1	.	.	7.2%	.	.	-2.9%
Cc1ccc2nc(-c3ccc(Cl)c(NC(=O)COc4ccc([N+](=O)[O-])cc4)c3)oc2c1	.	.	15.7%	.	.	-9.5%
O=C(/C=C/c1cnc2ccccc2n1)NC12CC3CC(CC(C3)C1)C2	3.55µM*	-0.5%	10µM*	3.16µM*	?	1.69µM*
Nc1ccc2nc(SCc3ccc([N+](=O)[O-])cc3)sc2c1	-6.8%	-1.7%	-24.9%	3.4%	-0.4%	21.3µM*
Cc1ccc(C(=O)CSc2nnc(-c3ccco3)n2Cc2ccccc2)cc1	?	-8.1%	18.9%	?	12.8%	?
C/C(=N/NC(=O)c1ccoc1C)c1ccc(N2CCOCC2)cc1	15.6%	-11.3%	?	21.6%	?	?
CCNC(=S)N/N=C/c1cc(C)n(-c2ccc(Cl)cc2)c1C	?	4.4%	17.8µM*	?	?	16.9µM*
CC(C)c1ccc(NC(=O)CCCc2nc(-c3ccc(Cl)cc3)no2)cc1	.	.	.	.	.	-1.9%
CCC(=O)N[C@@H]1CCc2cccc(OC)c2C1	.	0.8%	.	.	.	.
COc1ccc(/C=C/C(=O)N2CCC(c3ccccc3)C2)cc1 (stereo unspecified)	5.8%	1.2%	3.5%	0.1%	1.8%	19µM*
